The values below come from PMC4336329 (PLoS ONE, 2015).

The structures appear in SMILES notation. The campaign covered roughly 310,000 compounds. About 14,000 (4.5%) showed an effect of 50% or more. The effect is printed as a negative number. Many of the other results were omitted from the sample, so strong results are more common in it than they were.
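Further: peak tail current of the secondary pulse compared with the same well before compound.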

The target of the experiment is human ether-à-go-go-related gene (hERG) potassium channel (human, UniProt Q12809). Description: primary screen, population patch clamp on CHO cells stably expressing hERG; higher = less effect of the substance.
human ether-à-go-go-related gene (hERG) potassium channel, sequence (Q12809 whole entry, looked up): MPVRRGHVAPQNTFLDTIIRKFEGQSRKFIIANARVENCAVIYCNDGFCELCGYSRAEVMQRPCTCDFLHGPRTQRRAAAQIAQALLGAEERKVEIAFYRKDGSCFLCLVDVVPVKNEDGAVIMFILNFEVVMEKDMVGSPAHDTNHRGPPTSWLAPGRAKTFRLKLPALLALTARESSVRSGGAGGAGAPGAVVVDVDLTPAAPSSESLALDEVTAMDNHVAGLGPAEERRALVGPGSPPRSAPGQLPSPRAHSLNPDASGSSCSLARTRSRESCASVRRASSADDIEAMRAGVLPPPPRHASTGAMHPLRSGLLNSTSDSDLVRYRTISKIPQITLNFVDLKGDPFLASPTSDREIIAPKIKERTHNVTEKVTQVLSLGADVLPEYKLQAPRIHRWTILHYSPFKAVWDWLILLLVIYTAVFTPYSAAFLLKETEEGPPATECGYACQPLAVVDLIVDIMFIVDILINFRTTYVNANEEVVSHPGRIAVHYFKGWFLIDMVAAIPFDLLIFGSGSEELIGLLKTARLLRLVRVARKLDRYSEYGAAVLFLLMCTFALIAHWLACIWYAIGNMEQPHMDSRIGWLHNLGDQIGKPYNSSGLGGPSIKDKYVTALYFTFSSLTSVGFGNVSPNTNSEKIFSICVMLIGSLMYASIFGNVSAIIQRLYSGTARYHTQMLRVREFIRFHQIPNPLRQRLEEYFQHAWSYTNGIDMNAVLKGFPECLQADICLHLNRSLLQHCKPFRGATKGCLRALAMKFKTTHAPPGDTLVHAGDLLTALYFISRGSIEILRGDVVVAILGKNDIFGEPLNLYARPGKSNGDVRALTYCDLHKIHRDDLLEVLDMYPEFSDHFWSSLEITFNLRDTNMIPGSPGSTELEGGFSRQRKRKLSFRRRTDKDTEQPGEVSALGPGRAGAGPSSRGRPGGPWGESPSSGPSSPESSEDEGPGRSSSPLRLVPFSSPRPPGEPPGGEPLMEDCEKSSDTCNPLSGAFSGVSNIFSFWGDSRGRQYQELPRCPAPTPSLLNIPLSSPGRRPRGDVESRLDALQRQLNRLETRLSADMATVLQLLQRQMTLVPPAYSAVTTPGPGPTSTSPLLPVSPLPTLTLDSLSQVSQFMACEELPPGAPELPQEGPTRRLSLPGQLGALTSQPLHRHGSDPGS
Regarding `CNCc1ccccc1Sc1ccc(OC)cc1.Cl`, the “hERG current change (%, negative = inhibition) at 10uM” value is on record as -30.4%.
In the case of `O=C(CN1CCN(C(=O)c2c(F)cccc2F)CC1)Nc1ccccc1F` it was -11.3%.
The result for `Cc1cc(C)c2sc(N(CCN(C)C)C(=O)c3c(F)cccc3F)nc2c1.Cl` reads -2.23%; that for `COc1ccc(OC)c(N(CC(=O)NC2CC3CCC2C3)S(=O)(=O)c2ccccc2)c1` (centres unmarked), -59.7%; that for `CC(=O)N1CCN(S(=O)(=O)c2cccc(C(=O)NCCC3=CCCCC3)c2)CC1`, -8.54%.
For the compound `Cn1c(=O)cc(OCC(=O)N2CCN(c3ccccc3F)CC2)c2ccccc21`, the “hERG current change (%, negative = inhibition) at 10uM” value was -17.5%.
The result for `COc1ccc(-c2ccc(Nc3ccc(C(=O)N4CCOCC4)cc3)nn2)cc1OC` reads -5.3%; that for `CCN1CCN(C(=S)c2ccc([N+](=O)[O-])cc2)CC1`, -36.9%; that for `CCCN(CCC)C1Sc2ccc(C(=O)OC)cc2NC1=O` (centres unmarked), -9.31%.
With `CC(=O)N1CCC(N(CCN2CCOCC2)C(=S)Nc2c(C)cccc2C)CC1`, the “hERG current change (%, negative = inhibition) at 10uM” value is listed as 8.51%.
The result for `CCOC(=O)/C(C#N)=N/Nc1ccc(S(=O)(=O)N2CCc3ccccc32)cc1` reads 2.18%; that for `Cc1ccc(C(=O)N/C(=C/c2cccs2)C(=O)N2CCCCC2)cc1`, -35.4%; that for `Cc1noc(C)c1C(=O)Nc1nc2ccc(S(C)(=O)=O)cc2s1`, 2.86%.
The result for `Cc1nn2c(N3CCOCC3)c3c(nc2c1-c1ccccc1)CCCC3` reads -14.8%.
Regarding `COCCN(C(=O)COC(=O)c1ccccc1Nc1ccccc1)c1c(N)n(Cc2ccccc2)c(=O)[nH]c1=O`, the “hERG current change (%, negative = inhibition) at 10uM” value is on record as -44.9%.
In the case of `CCN1C(=O)c2cccc3c(NC(=O)c4ccc(OC)c(OC)c4)ccc1c23` it was -68.3%.
For the compound `CNC(=O)CSc1nc2nn(-c3ccccc3)c(=O)c-2c2n1CCCCC2`, the “hERG current change (%, negative = inhibition) at 10uM” value is listed as -37.2%.
Turning to `CCc1cc(=O)oc2cc(C)cc(OC(C)C(=O)NC3CCN(Cc4ccccc4)CC3)c12` (centres unmarked), the “hERG current change (%, negative = inhibition) at 10uM” value was -32.8%.
With `Cc1cccc(N2CCN(C(=O)CCNC(=O)Cn3ccc4ccccc4c3=O)CC2)c1C`, the “hERG current change (%, negative = inhibition) at 10uM” value was -55.5%.
Regarding `COc1ccc(NC(=O)CC2(CC(=O)O)CCCC2)cn1`, the “hERG current change (%, negative = inhibition) at 10uM” value is 16.7%.
The result for `COc1ccc(C2c3ccc4ccccc4c3Oc3ncn(CCCN(C)C)c(=N)c32)cc1` (centres unmarked) reads -76.4%; that for `Cc1ccc(S(=O)(=O)N(C)CC(=O)N2CCN(Cc3ccccc3)CC2)cc1`, -24.6%.
In the case of `CCN(Cc1ccccc1)C(=O)COC(=O)c1cc(S(=O)(=O)Nc2c(C)n(C)n(-c3ccccc3)c2=O)ccc1C` it was -74.9%; in that of `O=S(=O)(NCc1ccccc1)[C@@H]1CC2C=CC1C2` (some centres unmarked), 1.81%; in that of `CC(C)Cc1nnc(NC(=O)C23CC4CC(CC(C4)C2)C3)s1`, 5.58%.
`CCN(CC)S(=O)(=O)c1ccc(C)c(NC(=S)NNC(=O)C2CC2)c1`: the “hERG current change (%, negative = inhibition) at 10uM” value was 11.1%.
`Cc1ccc2c(c1)N(Cc1ccc3c(c1)OCO3)C(=O)C(C)O2` (centres unmarked): the “hERG current change (%, negative = inhibition) at 10uM” value was found to be -13.5%.
Consider `COc1ccc(CN(Cc2ccccn2)C(=O)CN2C(=O)C(C)Oc3ccccc32)cc1` (centres unmarked), for which the “hERG current change (%, negative = inhibition) at 10uM” value was -3.36%.
The result for `COC(=O)C1=C(C)N(c2cccc(C(C)=O)c2)C(=O)C1` reads 7.45%; that for `CSc1ccc(/C=N/NC(=O)CN2CCN(Cc3ccccc3Cl)CC2)cc1`, -37.5%.
On to `Cn1cc(CNCc2cnc3ccccn23)c(-c2ccc(Oc3ccccc3)cc2)n1`, for which the “hERG current change (%, negative = inhibition) at 10uM” value is given as -50%.
As for `O=C(Nc1ccccc1)NC1(C(=O)N2CCN(C(=O)c3ccco3)CC2)CCCCC1`, the “hERG current change (%, negative = inhibition) at 10uM” value is recorded as 0.526%.
The result for `O=c1c(Cc2ccc(Cl)cc2)c(O)ccn1Cc1cccs1` reads 4.04%.
The result for `O=C(CN1CCN(S(=O)(=O)c2ccccc2)CC1)Nc1ccc(Cl)cn1` reads -29.5%; that for `O=C(CNC(=O)C12CC3CC(CC(C3)C1)C2)N/N=C\c1ccco1`, 5.05%; that for `CCC(Cc1ccccc1)NC(=O)c1ccc2nc(N3CCOCC3)sc2c1` (centres unmarked), -46.5%.
In the case of `CCOC(=O)c1cc2c(=O)n3ccccc3nc2n(CCOC)c1=NC(=O)C(C)(C)C` it was -4.45%; in that of `CN(C)c1ccc(/C=N/NC(=O)c2cccc(N3CCCC3=O)c2)cc1`, 12.7%.
On to `CCOC(=O)c1ccc2c(c1)n(CC)c(/C=C/Nc1ccccc1)[n+]2CC.[I-]`, for which the “hERG current change (%, negative = inhibition) at 10uM” value is given as -80%.
In the case of `CC(C)(SC(=S)N1CCCCCC1)C(=O)O` it was 24.3%; in that of `Cc1ccc2c(c1)C(c1ccccc1)N(C(=O)c1cccc([N+](=O)[O-])c1)CC(=O)N2` (centres unmarked), -55.6%.
The result for `N#Cc1cc(Oc2ccc(Cl)cc2)c(N2CCOCC2)cc1C#N` reads -1.79%; that for `Cc1cc(C)c2nc(SCC#N)cc(C)c2c1`, 13.5%; that for `Cc1ccc(NC(=O)C2CCN(S(=O)(=O)c3ccc4c(c3)CCCC(=O)N4)CC2)cc1N(C)C`, -14.7%.
In the case of `CC(C)CN1C2CCCC1CC(NC(=O)c1ccc([N+](=O)[O-])cc1)C2` (centres unmarked) it was -78.3%; in that of `COc1ccc(/C=C/C(=O)OCC(=O)Nc2cc(C(N)=O)cc(C(N)=O)c2)cc1`, 18.2%; in that of `COc1ccc(N2CCN(C(=O)COC(=O)Cc3ccc(F)cc3)CC2)cc1`, -20%.
Consider `O=C(Nc1ccnn1C1CCN(C2CCC2)CC1)c1ccccc1Cl`, for which the “hERG current change (%, negative = inhibition) at 10uM” value is -63.6%.
In the case of `COc1ccc(C2=NOC(Cn3c(Cc4ccc(Cl)cc4)nc4c3c(=O)n(C)c(=O)n4C)C2)cc1` (centres unmarked) it was -22.1%; in that of `FC(F)(F)c1cccc(Cc2noc(CN3CCCCC3c3ccccn3)n2)c1` (centres unmarked), -8.11%; in that of `CCOc1ccc(-n2c(=O)c3c4c(sc3n(CC(=O)NCCCOC)c2=O)CCCCC4)cc1`, -1.22%.
The result for `CCNC(=S)N(CCc1ccc(OC)c(OC)c1)Cc1cc2cc(OC)ccc2[nH]c1=O` reads -56.9%; that for `CC(C)[C@@H](C(=O)NCC1CCC(C(=O)O)CC1)n1nnc2ccccc2c1=O` (some centres unmarked), 19.1%; that for `Cc1ccc(C(=O)N2CCN(c3ccc(Cl)cc3)CC2)cc1`, -61.1%.
For `COc1ccc(C(=O)COC(=O)CCc2ccccc2)cc1`, the “hERG current change (%, negative = inhibition) at 10uM” value came to -11.4%.
With `OC(CN1CCN(c2ccccc2Cl)CC1)c1ccccc1` (centres unmarked), the “hERG current change (%, negative = inhibition) at 10uM” value is recorded as -42.3%.
In the case of `CC(C)(C)C(=O)CSc1nnc(-c2cccs2)n1CC1CCCO1` (centres unmarked) it was -12.4%.
In the case of `O=C1N=C(N2CCOCC2)S/C1=C/c1ccc(-c2ccc(F)cc2)o1` it was 2.43%; in that of `Cc1cccc(C)c1NC(=O)CN1CCc2ccccc2C1`, 8.31%; in that of `CCc1cccc(CC)c1NC(=O)C1CN(S(=O)(=O)c2ccccc2)CCN1S(=O)(=O)c1ccccc1` (centres unmarked), 9.16%.
As to `COc1ccc(C2CC(=O)C3=C(C2)Nc2ccccc2N(C(C)=O)C3c2ccco2)cc1` (centres unmarked), the “hERG current change (%, negative = inhibition) at 10uM” value is -35.8%.
As for `CCS(=O)(=O)c1ncc(Cl)c(C(=O)Nc2ccc(S(=O)(=O)N3CCC(C)CC3)cc2)n1`, the “hERG current change (%, negative = inhibition) at 10uM” value amounted to 14.9%.
Turning to `O=C1CCN(Cc2ccc(Br)cc2)CCN1CCO`, the “hERG current change (%, negative = inhibition) at 10uM” value was -1.08%.
As to `Cc1cnc(C(=O)Oc2ccc(-c3ccccc3)cc2)cn1`, the “hERG current change (%, negative = inhibition) at 10uM” value is reported as 16.8%.
The result for `CCCCNS(=O)(=O)c1ccc(S(=O)(=O)NCc2ccncc2)cc1` reads -9.06%.
In the case of `COc1cccc(-c2nnc(SCC3CNC(=O)O3)n2-c2ccc(Cl)cc2)c1` (centres unmarked) it was 8.33%.
Regarding `O=C1NC(=O)C(=Cc2ccc(N3CCOCC3)cc2)C(=O)N1`, the “hERG current change (%, negative = inhibition) at 10uM” value is given as 12.9%.
In the case of `CCCN1CCN(C(=O)CCc2nnc3ccc(N4CCN(c5cccc(OC)c5)CC4)nn23)CC1` it was -54.9%; in that of `O=C(c1ccccc1)N1CCN(C2c3cccc4cccc(c34)C2NS(=O)(=O)c2ccccc2)CC1` (centres unmarked), -21.9%; in that of `NC(=O)COn1c(SCC(N)=O)nc2ccccc2c1=O`, 19.3%.
With `O=S(=O)(c1ccc(F)cc1)N1CCN(C(=S)NCc2ccccc2)CC1`, the “hERG current change (%, negative = inhibition) at 10uM” value is 13.8%.
In the case of `Cc1ccc(C(=O)C[n+]2ccc(Cc3ccccc3)cc2)cc1.[Cl-]`, the “hERG current change (%, negative = inhibition) at 10uM” value is reported as -73.6%.
The result for `CCOC(=O)C1CCN(C(=O)C2CCN(c3nnc(-n4cccc4)s3)CC2)CC1` reads -62.5%; that for `CCCCn1nc(C(=O)NCC2COc3ccccc3O2)c2ccccc2c1=O` (centres unmarked), -49.1%.
In the case of `COC(=O)N/N=C/c1ccc(-c2ccc(C)c(Cl)c2)o1` it was -6.4%; in that of `O=C(NNS(=O)(=O)c1ccccc1)C1CCCCC1`, 6.38%.
For `CCOc1cc2c(cc1OCC)-n1cccc1C(c1ccccc1OC)NC2.Cl` (centres unmarked), the “hERG current change (%, negative = inhibition) at 10uM” value is on record as -7.52%.
In the case of `CC(=O)N1CCN(c2cc(N3CCc4ccccc4C3)c(F)cc2[N+](=O)[O-])CC1`, the “hERG current change (%, negative = inhibition) at 10uM” value is -41.3%.
In the case of `CCOC(=O)c1c(C)n(C)c2ccc(O)c(CN3CCCCC3)c12` it was -55.5%.
In the case of `Cc1nc(C(=O)N2CCCC(N3CCN(c4ccccc4C)CC3)C2)cs1` (centres unmarked) it was -39.5%.
With `CCC1Oc2ccc(C)cc2N(CC(=O)N2CCN(c3ccc(F)cc3)CC2)C1=O` (centres unmarked), the “hERG current change (%, negative = inhibition) at 10uM” value is on record as -54.1%.
In the case of `Cc1ccc(C)c(N2CCN(S(=O)(=O)c3ccc4c(c3)OCCO4)CC2)c1` it was 3.7%.
Turning to `CCOc1ccc(N2CC(C(=O)N3CCCC3)CC2=O)cc1` (centres unmarked), the “hERG current change (%, negative = inhibition) at 10uM” value is on record as -4.65%.
The result for `CC(=O)n1cc([C@@H]2C=C(C(=O)N3CCN(Cc4ccc5c(c4)OCO5)CC3)O[C@H](OCc3ccc(CO)cc3)C2)c2ccccc21` reads -17.5%; that for `O=C(C1CC1)N1CCN(c2ccc([N+](=O)[O-])cc2-n2cccc2)CC1`, -31%; that for `CCN(CC)CCN(C(=O)c1ccc(N2C(=O)CCC2=O)cc1)c1nc2cc3c(cc2s1)OCCO3.Cl`, -27.6%.
In the case of `CC1(C)CC2(CC(c3ccccc3)Oc3cc(O)ccc32)NC(=O)N1` (centres unmarked) it was 3.54%; in that of `Fc1ccc(NC(=S)NC2CC3CCC(C2)N3Cc2ccco2)cc1` (centres unmarked), -12.6%; in that of `CCc1nnc(NC(=O)CSc2nnc(-c3ccoc3C)n2-c2ccccc2)s1`, -3.54%.
In the case of `COc1cc2c(cc1OC)-c1cc(Nc3ccccc3)nc(=O)n1CC2` it was -64.1%; in that of `Cc1ccccc1OCC(O)CN1CCN(CCN2C(=O)c3cccc4cccc(c34)C2=O)CC1` (centres unmarked), -74.2%.
In the case of `CC(=O)c1ccc(NC(=O)c2ccc3c(=O)n4c(nc3c2)CCCCC4)cc1`, the “hERG current change (%, negative = inhibition) at 10uM” value is given as -5.23%.
